# Experimental data from PubChem BioAssay AID686978 (National Center for Advancing Translational Sciences (NCATS), 2013).
# Hit rate of the full screen: of about 420,000 compounds, about 64,000 (15%) were called active. Roughly 27% stayed inconclusive and do not appear here. The list is a sample of the results. Entries that show only a call come without a potency. A number with no mark means an inactive call. The call rests on the fitted dose curve; in most records, active means well fitted inhibition curve with a large enough effect; inconclusive means small, poorly fitted or top-dose-only effect; inactive means flat fitted curve, though single readings scatter.
# Test: qHTS for Inhibitors of human tyrosyl-DNA phosphodiesterase 1 (TDP1): qHTS in cells in absence of CPT; further: nearly all actives have a fitted effect of over 55% in size
# Conditions: DT40 Tdp1-/- hTDP1 cells, no CPT, ATP luminescence, 48 h; activity change, negative = growth inhibition: at 46.2 µM (top of the series)
# Excerpt: Human tyrosyl-DNA phosphodiesterase 1 (TDP1) is a novel repair gene, and we propose to use it as a new target for anticancer drug development. TDP1 is not an essential protein, but under treatment with topoisomerase I poison (camptothecin: CPT), TDP1 works as a critical factor for cell survival. To directly identify novel TDP1 inhibitors active in a cellular environment, we have knocked-out the Tdp1 gene in chicken DT40 cells (Tdp1-/-) and generated a complemented counterpart cells that contains a stable transfection of the human TDP1 gene (Tdp1-/-;hTDP1 cells). For the primary screen, Tdp1-/-;hTDP1 cells will be exposed to small molecules in the presence or absence of CPT, and their growth kinetics will be evaluated after 48 hours by measuring ATP activity. […] The hit compounds will then be evaluated in the presence or absence of CPT using Tdp1-/- cells. […] In tertiary assays, biochemical gel-based assays will be used to assess whether the hit compounds specifically target TDP1.
# To this end, we have screened this cell line against the MLSMR in two primary screens. In one screen we add CPT and in the other we screen in the absence of CPT; this AID represents the screen where CPT was absent.
# NIH Chemical Genomics Center [NCGC]
# NIH Molecular Libraries Probe Centers Network [MLPCN]
# Assay Submitter (PI): Yves Pommier, NCI
# DT40-hTDP1 cells without 20 nM Camptothecin (add 20 microL of DMSO in 1 L of cell culture medium) were dispensed at 400 cells/5microL/well in tissue culture treated 1536-well white wall/solid bottom assay plates (Greiner Bio-One North America, NC, U.S.A.) using a Multidrop Combi 8 channel dispenser (Thermo Fisher, Waltham, MA, USA). 23 nL compounds and controls were transferred using the pin tool (Kalypsys, San Diego, CA, USA) to the assay plates. The assay plates were then incubated at 37 masculineC for a minimum 48 hr. Three microL of Cell Titer Glo solution was added to the plates and incubated at RT in dark for 30 min. Luminescence was read using ViewLux (Perkin Elmer) with 1 sec exposure slow speed, high gain and 2x binning.
# Potency means the concentration at half of the fitted maximal effect.
SMILES,Potency,"activity change, negative = growth inhibition"
COc1ccccc1C1/C(=C(/O)c2ccc(C)cc2)C(=O)C(=O)N1Cc1ccco1 (stereo not given),inactive,
CCOc1cc(N2CCOCC2)c(OCC)cc1NC(=O)c1cc(C)nc2ccccc12,14.6 µM (active),
CCCc1ccc(C(=O)COC(=O)CN2C(=O)NC3(CCCCC3C)C2=O)cc1 (stereo not given),inactive,
Cc1csc(NC(=O)CSc2nc(=O)cc(N)n2-c2ccc(F)cc2)n1,inactive,
NS(=O)(=O)c1cccc(NC(=O)COC(=O)c2cc([N+](=O)[O-])ccc2N2CCCC2)c1,inactive,
CCN1CCN(Cc2c(O)ccc3c(=O)c(-c4ccc(OC)c(OC)c4)c(C(F)(F)F)oc23)CC1,inactive,
CCCCOc1ccc(C(=O)NO)cc1,15.8 µM (active),
CC(=O)N1CCc2c(sc(NC(=O)CCS(=O)(=O)c3ccccc3)c2C#N)C1,14.6 µM (active),
COc1ccc(Sc2nc(-c3ccccc3)ncc2OC)cc1,inactive,
CCc1ccc(-n2nc(C)c3c(C)cc(=O)n(CC(=O)Nc4ccc(F)cc4C)c32)cc1,inactive,
O=C1c2ccccc2C(=O)C1c1ccccc1F,inactive,
CN1CCN(c2ccc(NC(=O)c3ccc4c(c3)[nH]c(=O)n4Cc3ccc(F)cc3)cc2)CC1,29.1 µM (active),
O=C(NCC1(N2CCCCC2)CCCCC1)c1ccc(NS(=O)(=O)c2ccc(F)cc2)cc1,inactive,
CCCS(=O)(=O)N1CCC(n2c(C(F)(F)F)nc3cccnc32)CC1,5.17 µM (active),
CN(C)c1cc(N)c2ccccc2n1 (tested in a mixture with another compound),inactive,
CCOc1ccc(NC(=O)[C@H](C)NC(=O)C2CC(=O)N(c3ccc(OC)cc3)C2)cc1 (stereo not given in full),inactive,
CC(OC(=O)CN1C(=O)c2ccccc2C1=O)C(=O)c1ccccc1 (stereo not given),inactive,
NS(=O)(=O)c1ccc(CCNS(=O)(=O)c2cccc3cccnc23)cc1,inactive,
Cc1ccc(NC(=O)c2cc([N+](=O)[O-])ccc2Cl)c(O)c1,inactive,
CC(C)(C)NC(=O)C(CCc1ccccc1)n1c(=O)c(-c2ccccc2)nc2ccccc21 (stereo not given),2.91 µM (active),
COc1ccc(CCNC(=O)CSCc2ccc(Br)cc2)cc1OC,inactive,
CCOC(=O)c1c(S(=O)(=O)NCC(=O)Nc2ccc(C)cc2)c(C)n(C)c1C,inactive,
CCCCOc1ccc(NC(=O)[C@@H]2CCCN2C(=O)C2CCN(S(=O)(=O)c3ccc(C)cc3)CC2)cc1,inactive,
COc1ccc(N2CCN(C(=O)CNC(=O)c3ccc(Br)o3)CC2)cc1,inactive,
Cn1c(=O)c2c(nc(CN3CCOCC3)n2Cc2ccccc2)n(C)c1=O,inactive,
O=C(c1ccncc1)N1CCN(S(=O)(=O)c2cccc([N+](=O)[O-])c2)CC1,inactive,
Cc1cc(Cl)c(S(=O)(=O)N(C)C)cc1OCC(N)=O,inactive,

SMILES,Potency,"activity change, negative = growth inhibition"
NC(=O)c1ccc(NC(=O)COC(=O)C(Cc2ccccc2)NC(=O)c2ccccc2)cc1 (stereo not given),inactive,
CNC(=S)N1N=C(c2ccccc2)CC1c1ccc(Br)cc1 (stereo not given),inactive,
CCCCOCCCNC(=O)C[C@@H]1C[C@@]2(C(=O)OCC)CCCC=C2N(CCC2=CCCCC2)C1=O,18.4 µM (active),
O=C(Cc1ccccc1)Nc1ccc(C(=O)Nc2ccccc2C(=O)O)cc1,inactive,
NC1=NOC(=O)C1C1CCCCC1 (stereo not given),18.4 µM (active),
CC1=C/C(=N\OS(=O)(=O)c2ccccc2)C=CC1=O,1 µM (active),
Brc1ccc(-c2noc(-c3ccccc3)n2)o1,inactive,
CCCCCCc1cc2cc(-c3nnc(-c4ccccc4)o3)c(=O)oc2cc1O,20.6 µM (active),
CN(C)c1ccc(-c2nnc(-c3cccnc3)o2)cc1,inactive,
O=S(=O)(NC1CC1)c1ccc(F)c(F)c1,inactive,
CC(NC(=O)Cn1cc(C(F)(F)F)cc(Cl)c1=O)c1ccccc1 (stereo not given),inactive,
CCCCc1nc2cc(C(=O)NCCc3cnn(C)c3)ccc2o1,inactive,
CCn1ccnc1C[C@@H]1COc2ccccc2O1,inactive,
CSc1ccc(CCNC(=O)C2CCN(c3nnc(-n4cccc4)s3)CC2)cc1,inactive,
Cc1ccc(NC(=O)CCOc2ccccc2)cc1S(=O)(=O)Nc1ccccc1Cl,inactive,
O=C(Nc1cccc(Cl)c1)c1cc(S(=O)(=O)N2CCCCC2)c[nH]1,inactive,
CC(C)Sc1nnc([C@H](Cc2ccccc2)NC(=O)OC(C)(C)C)o1,inactive,
CCOC(=O)C1CCN(C(=O)Nc2cccc(OC)c2)CC1,inactive,
COc1cccc(CNC(=O)c2cccnc2Sc2ccc(Cl)cc2)c1,inactive,
O=c1c(=O)n(Cc2c(F)cccc2Cl)ccn1Cc1ccccc1,inactive,
Cn1c(SCc2nc3ccccc3s2)nnc1-c1ccc2c(c1)OCO2,inactive,
CC1(C)C/C(=C(/C#N)C(N)=O)CCO1,inactive,
O=C(c1cc(-c2ccccc2O)on1)N1CCCC1,inactive,
CCCCc1cc(=O)oc2cc(C)cc(OCc3nn[nH]n3)c12,inactive,
CCCCOc1ccc(CSC(=N)N)cc1[N+](=O)[O-],11.6 µM (active),
CC/C(=N/Nc1ccccc1)c1cnnc(SC)n1,inactive,
COc1ccc(Nc2ncc(C(=O)Nc3cc(C)ccc3OC)c3ccccc23)cc1,23.1 µM (active),

SMILES,Potency,"activity change, negative = growth inhibition"
CC(C)(C)C(=O)N1CCC[C@@]1(CO)C(=O)O,inactive,
O=S1(=O)CCN(C2CCCCCCCCCCC2)CC1,20.6 µM (active),
CCCOc1ccc(/C=N/NC(=O)C2CC2)c(OCCC)c1,inactive,
C#CCCCc1nc2ccccc2c(=O)n1N,inactive,
COc1ccc(CCN2CNc3c(c(=O)n(C)c(=O)n3C)C2)cc1OC,inactive,
O=S(=O)(NC1CCCCC1N1CCC(O)CC1)c1ccc(Cl)cc1 (stereo not given),inactive,
COc1ccc(CNC(=O)c2nnn(CC(=O)Nc3cc(C)cc(C)c3)c2N)cc1,inactive,
O=C(c1ccccc1)N1CCN(c2ccc([N+](=O)[O-])c(NCc3ccco3)c2)CC1,16.4 µM (active),
CCc1nnc(NC(=O)c2sc3nc(C)cc(COC)c3c2N)s1,inactive,
N#CC1(Nc2ccc(-c3ccc(Cl)cc3)cc2)CCCC1,inactive,
COc1ccc(NC(=O)Cn2cc(C(=O)c3ccncc3)c(=O)c3cc(C)ccc32)cc1Cl,inactive,
CCOC(=O)C1CCCN(C(=O)c2ccc(C)c(F)c2)CC1 (stereo not given),inactive,
O=C(Nc1ccnn1C1CCN(Cc2cccc(OCCO)c2)CC1)C1CCCC1,inactive,
CCOc1ccc(OCC)c(NC(=O)C(NS(=O)(=O)c2ccc3c(c2)oc(=O)n3C)C(C)C)c1 (stereo not given),inactive,
C1CC1Cc1noc(CN2CCN(CC3CC3)CC2)n1,inactive,
O=C(CNC(=O)OCc1ccccc1)Oc1cc2oc(=O)cc(-c3ccccc3)c2cc1Cl,8.2 µM (active),
C=CCOCCN(C)C1=NS(=O)(=O)c2ccccc21,inactive,
Nn1c(SCC(=O)NC(=O)NC2CCCC2)nnc1-c1ccccc1F,inactive,
CC1CCN(C(=O)c2ccc(S(=O)(=O)Cc3cc(F)ccc3F)c([N+](=O)[O-])c2)CC1,16.4 µM (active),
O=C(CCCn1c(=O)oc2ccccc21)Nc1cccnc1,inactive,
CC(C)C1=CC2=CC[C@H]3[C@](C)(C(=O)O)CCC[C@]3(C)C2CC1 (stereo not given in full),,3.41% [at 9.04 µM]
C=CCn1nc(-c2ccccc2)c2c(C)onc2c1=O,inactive,
CCOC(=O)NC(C(F)(F)F)(C(F)(F)F)P(=O)(c1ccccc1)c1ccccc1,inactive,
CCOC(=O)N1C(=O)C[C@](Sc2ccc(C)cc2)(C(=O)OC)[C@H]1c1ccccc1,inactive,
COC(=O)C(CC(=O)Nc1cc(C)ccc1C)Nc1ccccc1OC (stereo not given),inactive,
c1c2c(cc3sc(N4CCCCC4)nc13)OCCO2,inactive,
CC(=O)Oc1ccccc1C1=NN(C(C)=O)C(c2ccccc2)C1 (stereo not given),inactive,

SMILES,Potency,"activity change, negative = growth inhibition"
O=C1c2cccc3cccc(c23)C(=O)N1c1cccc(O)c1,inactive,
O=C(Cn1nc(Cc2cccnc2)c2ccccc2c1=O)NCC1CCCO1 (stereo not given),inactive,
O=C(/C=C/c1ccc(Cl)cc1Cl)c1cccnc1,14.6 µM (active),
COc1ccc(Cl)cc1C=CC=Nc1ccc(S(N)(=O)=O)cc1,16.4 µM (active),
CCOC(=O)C1CCCN(C(=O)C2CCN(c3nnc(-n4cccc4)s3)CC2)C1 (stereo not given),inactive,
COC(=O)[C@@]1(Cc2ccc(OC)cc2)[C@H]2c3cc(C(=O)N4CCCC4)n(Cc4ccc(OC(F)(F)F)cc4)c3C[C@H]2CN1C(=O)c1ccccc1,18.4 µM (active),
O=C(c1ccc2c(c1)N(Cc1ccccc1)C(=O)c1ccccc1S2(=O)=O)N1CCCC1,23.1 µM (active),
NS(=O)(=O)c1cccc(NC(=O)CN2CCCc3ccccc32)c1,inactive,
Cn1c(=O)c2c(nc(NCc3ccccc3)n2CC(N)=O)n(C)c1=O,inactive,
O=C(NNC(=O)c1cnccc1C(F)(F)F)c1ccc(Cl)cc1,inactive,
CCOC(=O)N1CCN(S(=O)(=O)c2ccc3c(c2)C(C)C(=O)N3)CC1 (stereo not given),inactive,
CN(C)C1=NC[C@H](Cc2ccccc2)N1CCc1ccc(F)cc1,inactive,
CCOC(=O)c1cc(C(C)C)sc1NC(=O)COC(=O)c1nccnc1N,inactive,
Cc1nc(Nc2ccccc2C)c2cnn(C)c2n1,inactive,
CCOc1ccc(Cn2nnc(C(=O)NCc3ccccc3)c2N)cc1,inactive,
CCOc1ccc(N(CC(=O)NCC2CCCO2)S(=O)(=O)c2ccc(C)cc2)cc1 (stereo not given),inactive,
NS(=O)(=O)c1ccc(NC(=S)NC(=O)c2cccnc2)cc1,inactive,
O=C(COC(=O)c1ccc(F)cc1)Nc1ccc2c(c1)OCO2,inactive,
COc1ccc(-n2c(SC)nc(O)cc2=O)cc1,inactive,
Cc1cc(C(=O)Nc2nnc(C3CC3)s2)c(C)s1,inactive,
O=C(NCCCN1CCOCC1)c1ccccc1NS(=O)(=O)c1ccc(Br)cc1,inactive,
Cc1c(NC(=O)CN2C(=O)C(=O)N(Cc3ccccc3)C2=O)c(=O)n(-c2ccccc2)n1C,inactive,
CC1=C(/C=C/C(C)=C/C=C/C(C)=C/C=C/C=C(C)/C=C/C=C(C)/C=C/C2=C(C)CCCC2(C)C)C(C)(C)CCC1,inactive,
CC[n+]1c(C)n(-c2ccccc2)c2ccc(NC(C)=O)cc21,2.59 µM (active),
